# Measured values reported in PubChem BioAssay (NCATS).
# Where “and” joins values, the source holds several entries; their conditions need not be identical. Equal entries are not always repeated. Records with an inconclusive call do not appear. Where a call stands in place of a potency, no number is given. Calls of active or inactive are those of the source. Unless noted, calls follow the shape of the full dose curve.
# Legend:
# [1] = Cell Viability - NIH 3T3 (AID 541; active = well fitted curve in the direction sought with a large enough effect; an effect the other way counts as inactive or inconclusive;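 also: cells exposed to compound for 40 hours; nearly all actives have a fitted effect of over 25% in size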; also: potency is read from the fitted curve at half-maximal effect); conditions: NIH 3T3 cell viability, qHTS; activity change, negative = cytotoxicity: at 92.2 µM (top of the series)
# Outline: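 Cells seeded at 1000/well, rested 5 hr at 37 °C, then dosed and incubated 40 hr at 37 °C. CellTiter-Glo added, 20 min room temperature, luminescence read. AC50 by Hill fit.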
# [2] = Cell Viability - LYMP2-005 (AID 967; active = well fitted curve in the direction sought with a large enough effect; an effect the other way counts as inactive or inconclusive)
# Outline: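 qHTS viability screen in LYMP2-005 cells: 24 h at 37 C with compound, ATP luminescence via CellTiter-Glo, AC50 from Hill curves.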
# [3] = biological target: Bile acid receptor (Homo sapiens) (UniProt Q96RI1); assay: qHTS assay for small molecule agonists of farnesoid X receptor signaling (AID 588527); conditions: HEK293T FXR-UAS-bla, beta-lactamase ratio, 16 h; stronger effect = higher value
# Bile acid receptor (Homo sapiens), sequence (Q96RI1 whole entry, looked up): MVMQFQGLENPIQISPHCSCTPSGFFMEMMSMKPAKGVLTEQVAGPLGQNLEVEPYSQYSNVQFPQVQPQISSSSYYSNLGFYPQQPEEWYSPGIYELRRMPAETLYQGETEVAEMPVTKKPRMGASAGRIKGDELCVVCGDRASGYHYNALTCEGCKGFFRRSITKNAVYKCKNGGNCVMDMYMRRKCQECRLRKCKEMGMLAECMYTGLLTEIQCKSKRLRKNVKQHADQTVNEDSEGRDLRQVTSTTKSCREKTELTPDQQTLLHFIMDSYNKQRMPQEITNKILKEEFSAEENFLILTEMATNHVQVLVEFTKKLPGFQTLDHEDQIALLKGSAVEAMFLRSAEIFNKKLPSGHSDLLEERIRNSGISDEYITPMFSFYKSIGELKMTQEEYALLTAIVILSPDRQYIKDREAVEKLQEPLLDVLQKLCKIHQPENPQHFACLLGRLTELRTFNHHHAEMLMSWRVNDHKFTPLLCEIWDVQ
# Outline: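 Quantitative HTS used FXR-UAS-bla HEK293T cells with 16 h compound incubation at 37 C. EC50 values came from concentration-response curves normalized to chenodeoxycholic acid.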
# [4] = biological target: Glucocorticoid receptor (Homo sapiens) (UniProt P04150); assay: qHTS assay for small molecule agonists of glucocorticoid receptor signaling (AID 588532; active = well fitted curve in the direction sought with a large enough effect in the signal ratio, with a control signal flat; the % refers to the signal ratio); conditions: HeLa MMTV-bla, beta-lactamase ratio, agonist, 18 h; stronger effect = higher value; percent of dexamethasone control, DMSO zero
# Glucocorticoid receptor (Homo sapiens), sequence (P04150 whole entry, looked up): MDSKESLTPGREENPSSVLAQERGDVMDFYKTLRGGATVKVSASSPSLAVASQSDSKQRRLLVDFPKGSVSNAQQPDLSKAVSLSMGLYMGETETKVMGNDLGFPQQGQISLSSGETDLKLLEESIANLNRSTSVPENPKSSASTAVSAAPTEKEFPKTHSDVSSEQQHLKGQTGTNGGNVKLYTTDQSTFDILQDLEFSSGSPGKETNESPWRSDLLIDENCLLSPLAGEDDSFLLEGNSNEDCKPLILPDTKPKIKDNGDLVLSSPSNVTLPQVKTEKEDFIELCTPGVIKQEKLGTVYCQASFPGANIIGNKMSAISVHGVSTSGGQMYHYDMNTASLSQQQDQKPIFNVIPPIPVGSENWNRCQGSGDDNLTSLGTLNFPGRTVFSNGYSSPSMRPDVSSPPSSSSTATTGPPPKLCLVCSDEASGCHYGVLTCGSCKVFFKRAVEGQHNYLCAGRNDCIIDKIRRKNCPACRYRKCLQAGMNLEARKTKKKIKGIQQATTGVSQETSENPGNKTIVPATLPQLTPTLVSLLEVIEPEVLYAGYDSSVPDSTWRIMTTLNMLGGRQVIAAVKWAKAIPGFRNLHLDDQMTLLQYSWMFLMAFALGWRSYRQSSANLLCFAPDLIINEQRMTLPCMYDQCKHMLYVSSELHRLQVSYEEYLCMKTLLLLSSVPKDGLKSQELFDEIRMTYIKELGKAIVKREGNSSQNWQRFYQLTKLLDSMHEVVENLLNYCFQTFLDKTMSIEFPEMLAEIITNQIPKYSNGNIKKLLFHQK
# Outline: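 Stimulation of a glucocorticoid response element-driven beta-lactamase gene was measured in HeLa cells. Responses were scaled between DMSO basal and 0.1 uM dexamethasone, then fitted for half-maximal stimulation.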
# [5] = biological target: Glucocorticoid receptor (Homo sapiens) (UniProt P04150); assay: qHTS assay for small molecule antagonists of glucocorticoid receptor signaling (AID 588533; active = well fitted inhibition curve with a large enough effect in the signal ratio, with a control signal flat, not every such curve was filed as active; the % refers to the signal ratio;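 also: cells stimulated with 2 nM dexamethasone as agonist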)
# Outline: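 Antagonist-mode qHTS: compound titrations added to GRE-bla HeLa cells, then dexamethasone 2 nM final; 18 h, 37 C. CCF4 FRET fluorescence normalized to dexamethasone and DMSO; IC50 from Hill fit.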
# [6] = biological target: Peroxisome proliferator-activated receptor delta (Homo sapiens) (UniProt Q03181); assay: qHTS assay for small molecule agonists of peroxisome proliferator-activated receptor delta signaling (AID 588534)
# Peroxisome proliferator-activated receptor delta (Homo sapiens), sequence (Q03181 whole entry, looked up): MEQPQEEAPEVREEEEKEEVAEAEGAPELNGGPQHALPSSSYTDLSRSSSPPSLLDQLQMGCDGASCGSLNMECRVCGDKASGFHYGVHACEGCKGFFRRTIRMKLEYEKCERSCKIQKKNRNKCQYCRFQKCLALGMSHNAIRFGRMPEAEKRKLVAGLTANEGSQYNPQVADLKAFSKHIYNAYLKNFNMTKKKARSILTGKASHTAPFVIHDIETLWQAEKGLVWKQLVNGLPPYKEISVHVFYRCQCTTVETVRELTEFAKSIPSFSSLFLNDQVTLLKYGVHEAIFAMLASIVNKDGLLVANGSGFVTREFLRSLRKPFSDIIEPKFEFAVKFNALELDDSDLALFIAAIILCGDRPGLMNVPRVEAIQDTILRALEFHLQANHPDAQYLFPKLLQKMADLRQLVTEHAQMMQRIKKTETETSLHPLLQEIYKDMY
# Outline: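 Agonist-mode qHTS; reporter cells, 5 hrs 37 C pre-incubation; compound titration, 18 hrs 37 C; CCF4 dye, 2 hrs RT; fluorescence read. EC50/efficacy via Hill fit.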
# [7] = biological target: Vitamin D3 receptor (Homo sapiens) (UniProt P11473); assay: qHTS assay for small molecule agonists of vitamin D receptor signaling (AID 588543)
# Vitamin D3 receptor (Homo sapiens), sequence (P11473 whole entry, looked up): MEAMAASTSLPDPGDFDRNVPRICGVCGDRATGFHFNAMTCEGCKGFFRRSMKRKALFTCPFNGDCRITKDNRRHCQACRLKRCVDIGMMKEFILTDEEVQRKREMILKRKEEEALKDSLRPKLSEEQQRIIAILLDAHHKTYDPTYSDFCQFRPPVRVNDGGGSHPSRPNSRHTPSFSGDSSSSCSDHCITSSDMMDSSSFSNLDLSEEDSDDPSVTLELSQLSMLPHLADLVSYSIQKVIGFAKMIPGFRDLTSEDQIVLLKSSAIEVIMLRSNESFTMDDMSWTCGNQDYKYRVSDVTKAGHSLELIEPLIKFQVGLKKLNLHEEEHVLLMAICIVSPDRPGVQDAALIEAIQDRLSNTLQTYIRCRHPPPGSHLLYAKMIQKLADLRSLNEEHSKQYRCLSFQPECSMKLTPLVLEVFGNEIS
# Outline: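 qHTS in agonist mode: compound titrations stimulate a VDR-driven β-lactamase reporter in HEK293T cells over 16 h at 37 °C. Response normalized to 50 nM 1α,25-dihydroxyvitamin D3 = 100%, DMSO = 0%; Hill fitting gives EC50 and maximal response.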
# [8] = qHTS assay for small molecule agonists of the antioxidant response element (ARE) signaling pathway (AID 651741; active = well fitted activation curve with a large enough effect in the signal ratio; the % refers to the signal ratio; also: potency is read from the fitted curve at half-maximal effect)
# Outline: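 Reporter: beta-lactamase under ARE, stably in HepG2. Exposure: 16 h, 37 C, compounds delivered in DMSO by pin tool after 5 h cell preincubation. Readout: FRET substrate fluorescence after 2 h at RT.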
# [9] = qHTS assay for small molecule activators of the nuclear factor-kappa B (NF-kB) signaling pathway (AID 651749; active = well fitted activation curve with a large enough effect in the signal ratio; the % refers to the signal ratio); conditions: NF-kB-bla ME-180 cells, beta-lactamase FRET ratio, 16 h; stronger effect = higher value
# Outline: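 Human ME-180 cervical cells with an NF-kB-bla construct; compounds added via 23 nL pin transfer, DMSO as vehicle; incubation 16 hr. Reporter activity measured by FRET disruption.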
# [10] = Cell Viability - LYMP2-002 (AID 977; active = well fitted curve in the direction sought with a large enough effect; an effect the other way counts as inactive or inconclusive;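 also: compound exposure lasted 24 h at 37 °C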)
# Outline: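 In this qHTS viability screen, 2500 human lymphoblastoid cells per well receive compound for 24 hr at 37 C, and luciferase-based ATP luminescence gives the viability signal. Tetraoctylammonium bromide serves as positive control.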
# [11] = biological target: Peroxisome proliferator-activated receptor gamma (Homo sapiens) (UniProt P37231); assay: qHTS assay for small molecule antagonists of peroxisome proliferator-activated receptor gamma signaling (AID 588537; active = well fitted inhibition curve with a large enough effect in the signal ratio, with a control signal flat, not every such curve was filed as active; the % refers to the signal ratio;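 also: reporter cells co-stimulated with 50 nM rosiglitazone agonist during compound treatment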)
# Peroxisome proliferator-activated receptor gamma (Homo sapiens), sequence (P37231 whole entry, looked up): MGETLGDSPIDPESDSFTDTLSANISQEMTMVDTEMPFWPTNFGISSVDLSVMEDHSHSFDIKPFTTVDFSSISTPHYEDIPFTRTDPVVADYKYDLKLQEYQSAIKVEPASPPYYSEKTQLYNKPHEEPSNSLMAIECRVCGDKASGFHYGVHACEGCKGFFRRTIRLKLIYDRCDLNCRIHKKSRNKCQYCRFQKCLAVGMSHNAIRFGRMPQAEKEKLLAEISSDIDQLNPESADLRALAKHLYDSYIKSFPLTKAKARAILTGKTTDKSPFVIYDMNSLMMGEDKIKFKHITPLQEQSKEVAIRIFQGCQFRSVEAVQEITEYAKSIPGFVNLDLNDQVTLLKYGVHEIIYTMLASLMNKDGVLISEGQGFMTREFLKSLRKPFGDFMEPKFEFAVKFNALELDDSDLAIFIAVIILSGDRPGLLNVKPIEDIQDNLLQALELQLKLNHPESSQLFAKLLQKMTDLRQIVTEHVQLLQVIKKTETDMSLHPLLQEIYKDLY
# Outline: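 Compounds are tested as concentration series for inhibition of rosiglitazone-driven (50 nM) reporter expression in GeneBLAzer PPAR-gamma-UAS-bla HEK293 cells. After 16 h at 37 C, CCF4 substrate is added for 2 h at room temperature and blue/green fluorescence is measured.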
# [12] = biological target: Retinoic acid receptor RXR-alpha (Homo sapiens) (UniProt P19793); assay: qHTS assay for small molecule antagonists of retinoid X receptor alpha signaling (AID 588546; active = well fitted inhibition curve with a large enough effect in the signal ratio, with a control signal flat, not every such curve was filed as active; the % refers to the signal ratio;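 also: cells stimulated with 9-cis-retinoic acid as agonist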); conditions: HEK293T RXRa-UAS-bla, beta-lactamase ratio, antagonist mode
# Retinoic acid receptor RXR-alpha (Homo sapiens), sequence (P19793 whole entry, looked up): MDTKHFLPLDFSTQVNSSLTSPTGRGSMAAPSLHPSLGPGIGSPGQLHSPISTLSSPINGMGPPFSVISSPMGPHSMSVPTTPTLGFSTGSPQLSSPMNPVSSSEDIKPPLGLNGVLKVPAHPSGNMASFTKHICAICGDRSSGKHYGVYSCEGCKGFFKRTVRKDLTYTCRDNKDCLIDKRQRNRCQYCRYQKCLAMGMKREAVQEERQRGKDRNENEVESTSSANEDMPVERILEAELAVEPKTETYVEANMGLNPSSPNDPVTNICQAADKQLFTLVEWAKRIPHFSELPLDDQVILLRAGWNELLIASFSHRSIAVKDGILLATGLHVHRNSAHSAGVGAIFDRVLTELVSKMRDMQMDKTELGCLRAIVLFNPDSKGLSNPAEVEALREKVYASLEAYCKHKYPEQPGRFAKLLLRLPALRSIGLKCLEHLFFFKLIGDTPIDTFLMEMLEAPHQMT
# Outline: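 Beta-lactamase reporter inhibition, read as CCF4 fluorescence ratio (ex 405, em 460/530 nm) after 2 h at RT. HEK293T UAS-bla cells, 2500/well, were stimulated with 9-cis-RA at 500 or 100 nM final alongside test compound for 18 h at 37 C.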
# [13] = biological target: Estrogen receptor (Homo sapiens) (UniProt P03372); assay: qHTS assay for small molecule antagonists of estrogen receptor alpha signaling (AID 588513; active = well fitted curve in the direction sought with a large enough effect in the signal ratio, with a control signal flat, not every such curve was filed as active; the % refers to the signal ratio)
# Estrogen receptor (Homo sapiens), sequence (P03372 whole entry, looked up): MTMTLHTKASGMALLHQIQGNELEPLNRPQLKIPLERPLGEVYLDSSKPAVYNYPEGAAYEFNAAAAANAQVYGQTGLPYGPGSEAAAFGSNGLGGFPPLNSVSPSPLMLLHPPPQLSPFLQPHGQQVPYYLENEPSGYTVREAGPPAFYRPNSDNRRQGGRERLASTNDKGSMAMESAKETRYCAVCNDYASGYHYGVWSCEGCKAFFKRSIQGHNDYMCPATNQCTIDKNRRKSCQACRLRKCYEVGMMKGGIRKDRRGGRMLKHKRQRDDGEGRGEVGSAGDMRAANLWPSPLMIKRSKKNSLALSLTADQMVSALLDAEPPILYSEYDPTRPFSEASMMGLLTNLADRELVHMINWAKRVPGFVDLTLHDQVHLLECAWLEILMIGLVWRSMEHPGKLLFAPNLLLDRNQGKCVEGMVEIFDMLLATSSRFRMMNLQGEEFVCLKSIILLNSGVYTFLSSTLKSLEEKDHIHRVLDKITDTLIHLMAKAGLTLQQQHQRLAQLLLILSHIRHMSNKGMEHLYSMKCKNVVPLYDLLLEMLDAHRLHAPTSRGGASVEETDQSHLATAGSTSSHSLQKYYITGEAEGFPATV
# Outline: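 Cells were plated at 5000/well and incubated 4 h at 37 C. Compounds were added as 1:2 dilution series, duplicates. 17-beta-estradiol (0.5nM final) was added for 18 h before CCF4 detection.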
# [14] = biological target: Estrogen receptor (Homo sapiens) (UniProt P03372); assay: qHTS assay for small molecule agonists of estrogen receptor alpha signaling (AID 588514); also: nearly all actives have a fitted effect of over 70% in size; also: potency is read from the fitted curve at half-maximal effect
# Outline: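 Efficacy is expressed against 20 nM 17-beta-estradiol (100%) and DMSO basal (0%); EC50 from Hill equation. Assay: beta-lactamase reporter in ER-alpha-UAS-bla HEK 293 cells, 18 h compound incubation, CCF4 detection.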
# [15] = qHTS assay for small molecule antagonists of peroxisome proliferator-activated receptor delta signaling (AID 588535; active = well fitted inhibition curve with a large enough effect in the signal ratio, with a control signal flat, not every such curve was filed as active; the % refers to the signal ratio;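 as to max response: cells co-treated with a PPAR-delta agonist as stimulator during compound exposure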); conditions: HEK293T PPARd-UAS-bla, beta-lactamase FRET ratio, 18 h; 460 nm channel
# Outline: (§1)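 Inhibition of PPAR-delta response element-driven beta-lactamase expression is measured in HEK293T cells exposed to a compound titration series for 18 hrs at 37 C. Half-maximal inhibition comes from Hill equation fitting.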
# [16] = biological target: Peroxisome proliferator-activated receptor delta (Homo sapiens) (UniProt Q03181); assay: as above
# Outline: as §1
SMILES,Potency [1],Potency [2],activation [3],activation [4],outcome [5],outcome [6],outcome [7],Potency [8],activation [9],Potency [10],Potency [11],max response [12],Potency [13],Potency [14],max response [15] [%],outcome [16]
Oc1ccc(Cl)c(Cl)c1Cl,inactive,inactive,0.826% (inactive),6.93% (inactive),inactive,inactive,inactive,42.2 µM (active),-0.348% (inactive),–,–,–,–,–,–,–
S=C1NCCN1,inactive,inactive,–,–,–,–,–,–,0.43% (inactive) and 0.618% (inactive),inactive,inactive,–,–,–,–,–
CSSC,inactive,inactive,–,–,–,inactive,inactive,inactive,–,–,–,7.08% (inactive),–,–,–,–
O=c1ccc(=O)[nH][nH]1,inactive,–,-0.172% (inactive) and -2.47% (inactive),–,–,–,inactive,–,-0.7% (inactive) and 1.42% (inactive),inactive,–,–,–,–,–,–
CN(C)C(=O)Cl,inactive,inactive,–,12.7% (inactive),inactive,inactive,inactive,inactive,-0.0384% (inactive),inactive,–,8.18% (inactive),inactive,inactive,-22.3,inactive
C=CC#N,–,inactive,–,-6.69% (inactive),inactive,–,inactive,inactive,-0.054% (inactive),inactive,inactive,19% (inactive),–,–,–,–
BrCC(Br)C1CCC(Br)C(Br)C1 (stereo not given),–,–,–,–,–,–,–,–,-1.21% (inactive),inactive,–,18% (inactive),–,–,–,–
N#C/C(N)=C(/N)C#N,–,inactive,–,-0.556% (inactive),inactive,inactive,inactive,–,-1.05% (inactive),–,inactive,2% (inactive),inactive,inactive,–,–
OC[P+](CO)(CO)CO,0.501 µM (active),–,–,-0.662% (inactive) and -6.97% (inactive),inactive,inactive,inactive,37.6 µM (active) and 30.6 µM (active),–,–,inactive,-5.42% (inactive) and -52.4% (inactive),inactive,inactive,-16.4,inactive
CCOC(=O)C1OC1(C)c1ccccc1 (stereo not given),inactive,inactive,–,-3.51% (inactive),inactive,–,–,–,–,–,–,-0.211% (inactive),–,–,–,–
COc1c(C(C)(C)C)cc([N+](=O)[O-])c(C)c1[N+](=O)[O-],inactive,–,–,-4.08% (inactive),inactive,inactive,–,inactive,-0.667% (inactive),inactive,–,-14.3% (inactive),inactive,7.08 µM (active),–,–
COC(=O)c1ccccc1N,–,inactive,–,-6.23% (inactive),inactive,inactive,inactive,–,-0.425% (inactive),inactive,inactive,17.4% (inactive),–,–,-46.7,inactive
CCN(CC)N=O,–,inactive,-2.25% (inactive),–,–,inactive,–,inactive,0.914% (inactive),inactive,inactive,–,–,–,–,–
O=[N+]([O-])c1ccc(O)c([N+](=O)[O-])c1,–,inactive,–,–,–,–,–,66.8 µM (active),3.32% (inactive),inactive,–,–,inactive,–,–,–
CCN(CC)CCO,inactive,–,–,6.4% (inactive),inactive,inactive,–,inactive,-0.22% (inactive),–,inactive,35.6% (inactive),–,–,24,inactive
Oc1cccc(Cl)c1,inactive,inactive,2.65% (inactive),-11.4% (inactive),inactive,–,inactive,–,-0.548% (inactive),inactive,inactive,4.02% (inactive),inactive,–,–,–
Cc1cccc(C)c1N,inactive,–,-1.75% (inactive),–,–,inactive,–,inactive,-1.09% (inactive),inactive,–,17.5% (inactive),inactive,–,17.3,inactive
CC(C)C#N,inactive,–,–,1.53% (inactive),inactive,inactive,–,–,-0.872% (inactive),inactive,–,2.91% (inactive),–,–,-11.5,inactive
CC(C)OS(C)(=O)=O,–,–,-3.78% (inactive),–,–,inactive,inactive,–,–,inactive,–,–,inactive,inactive,-20,inactive
CCSC(=O)N1CCCCCC1,inactive,–,–,–,–,inactive,–,66.8 µM (active),0.506% (inactive) and -0.843% (inactive),inactive,inactive,-8.27% (inactive) and -1.48% (inactive),inactive,inactive,-18,inactive
CCNCC,inactive,inactive,–,0.672% (inactive),inactive,inactive,inactive,inactive,–,inactive,inactive,–,–,–,21.4,inactive
c1ccc2c(c1)ccc1cc3c(ccc4ccccc43)cc12,–,–,–,–,–,–,–,2.37 µM (active),–,–,–,–,–,–,–,–
CCCCOCC1CO1 (stereo not given),–,inactive,-3.01% (inactive),-2.49% (inactive),inactive,inactive,–,inactive,–,inactive,–,–,inactive,–,13.9,inactive
C=CCOCC1CO1 (stereo not given),inactive,inactive,-2.32% (inactive),4.14% (inactive),inactive,–,–,inactive,–,inactive,–,9.76% (inactive),inactive,inactive,–,–
BrCC(Br)(Br)Br,–,–,-2.57% (inactive),–,–,inactive,inactive,29.8 µM (active),0.84% (inactive),–,–,23.1% (inactive),inactive,inactive,–,–
